Experiment [1] in a line: Validation of Assay for Modulators of Lamin A Splicing (AID 1459; active = well fitted curve in the direction sought with a large enough effect in the signal ratio; the % refers to the signal ratio;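 also: cells exposed to compound for two days before reading; 0% is about no effect; ratio rise marks activators and ratio drop marks inhibitors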). In short, it runs like this: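 Splicing correction is reported by an EGFP-containing lamin A minigene in stably transfected S3 HeLa cells, while DsRed2 controls for viability and nonspecific signal. Cells are exposed to compounds for 48 hrs before the GFP over RFP ratio is taken.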
Experiment [2] in a line: qHTS Assay for Lipid Storage Modulators (AID 1519; calls by dose curve; as to activity change, negative = inhibition: % is scaled to controls: 0 for no effect and ±100 for the full control effect). Conditions: Drosophila S3 cells, BODIPY lipid droplet/cell ratio, laser cytometry, cells loaded with oleic acid. The method, boiled down:
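Cells seeded at 5,000 per well were treated with compounds over a concentration series and loaded with oleic acid (400 uM, as added). Lipid droplet fluorescence (488 nm excitation, 500-530 nm channel) was read by laser-scanning cytometry and normalized to 20 uM Triacsin C.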
On the technique in general: Quantitative high-throughput screening tests each substance at several concentrations.

Experiment [3] deals with DNA repair nuclease/redox regulator APEX1 (Homo sapiens) (UniProt P27695). Nature of the experiment: qHTS Validation Assay for Inhibitors of the Human Apurinic/apyrimidinic Endonuclease 1 (APE1) (AID 1705;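 also: TAMRA fluorescence gain over two minutes as APE1 cuts a quenched THF abasic duplex; % is scaled to controls: 0 for no effect and ±100 for the full control effect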). In short, it runs like this:
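Endonuclease activity of human APE1 is followed as dequenching when the enzyme incises a tetrahydrofuran abasic site in a short duplex labelled 5'-TAMRA/3'-BHQ-2 (50 nM final), after 15 min enzyme–compound preincubation at room temperature.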

The nature of experiment [4]: Counterscreen for APE1 Inhibitors: Fluorescent Dye Displacement Validation Assay (AID 1707).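 Also: plate controls were ThO with dsDNA and no compound for no effect and ThO without dsDNA for full effect.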 The method, boiled down:
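Thiazole Orange displacement from dsDNA: 250 nM ThO with 50 nM TAMRA-labelled abasic-site (tetrahydrofuran) duplex in 50 mM Tris-HCl pH7.5, 50mM NaCl, 2 mM MgCl2, 0.01% Tween-20. Loss of endpoint fluorescence (ex 480 nm, em 540 nm) flags DNA binders.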
(In general: The purpose of a counterscreen is to sort out artefacts and off-target activity.)

Experiment [5] has as its target Endonuclease 4 (Escherichia coli (strain K12)) (UniProt P0A6C1). Nature of the experiment: Counterscreen for APE1 Inhibitors: qHTS Validation Assay for Inhibitors of Endonuclease IV (AID 1708). Also: % is scaled to controls: 0 for no effect and ±100 for the full control effect. In short, it runs like this:
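E. coli EndoIV at 2 nM final, preincubated 15 min at room temperature with compound, then 50 nM TAMRA/BHQ-2 THF abasic-site duplex added. Buffer: 50 mM Tris-HCl pH 7.5, 50 mM NaCl, 2 mM MgCl2, 1 mM DTT, 0.01% Tween-20. Kinetic fluorescence increase, third minus first read.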

Experiment [6] is described as follows: qHTS for differential inhibitors of proliferation of Plasmodium falciparum line 7G8 (AID 1815).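 Also: parasite growth measured after three days of incubation.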 Also: potency is read from the fitted curve at half-maximal effect.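 As to activity change, negative = inhibition: plate controls were vehicle wells for no effect and reference inhibitor wells for full effect.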
Experiment [7] can be described thus: qHTS for differential inhibitors of proliferation of Plasmodium falciparum line GB4 (AID 1816).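 Also: parasite growth measured after 72 h incubation.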 Also: potency is read from the fitted curve at half-maximal effect.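 As to activity change, negative = inhibition: 0% = vehicle DMSO and -100% = reference inhibitor.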 As to conditions: Potency: Plasmodium falciparum GB4 proliferation inhibition.
A short description of experiment [8]: qHTS for differential inhibitors of proliferation of Plasmodium falciparum line 3D7 (AID 1876). Also: potency is read from the fitted curve at half-maximal effect.
Experiment [9] in a line: qHTS for differential inhibitors of proliferation of Plasmodium falciparum line D10 (AID 1877).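 Also: parasites grown with compound for 72 h before DNA staining.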 Also: potency is read from the fitted curve at half-maximal effect.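 As to activity change, negative = inhibition: plate controls were vehicle wells for no effect and reference inhibitor wells for full effect.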
The target of experiment [10] is Alpha-galactosidase A (Homo sapiens) (UniProt P06280). Nature of the experiment: Counterscreen for Glucocerebrosidase Inhibitors: qHTS Assay for Human alpha-Galactosidase at pH 4.5 (AID 992). Also: 0% is about no effect. In short, it runs like this: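 Enzyme at 2 nM final was combined with compound (0.7 nM to 77 uM) and 80 uM 4-methylumbelliferyl alpha-D-galactopyranoside in 50 mM citric acid, 0.005% Tween-20, pH 4.5. After 20 min at room temperature, fluorescence was read (Ex 365/Em 440 nm); AC50 came from Hill fits.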

Experiment [11] addresses alpha-glucosidase (Oryza sativa, rice) (UniProt Q653V4). Description: Counterscreen for Glucocerebrosidase Inhibitors: qHTS Assay for Rice alpha-Glucosidase at pH 5.0 (AID 997).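 Also: 0% = full activity with enzyme and -100% = basal without enzyme.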 The method, boiled down: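 Rice alpha-glucosidase (4 nM final) with 400 uM 4-methylumbelliferyl-alpha-D-glucopyranoside in citrate buffer pH 5.0, 20 min at room temperature, stopped at pH 10; fluorescence 365/440 nm, compounds 0.7 nM–77 uM, AC50 from Hill fits.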

[12] abbreviates: measured here: cell count channel max response.
Where [13] appears, read: measured here: lipid channel max response.

Several values for one entry are separate records, joined by “and”; a condition that tells them apart may be missing. Identical values can stand only once. Records with an inconclusive call do not appear. Activity calls are given as the source filed them. Unless noted, calls follow the shape of the dose curve; as a rule, active = well fitted curve in the direction sought with a large enough effect; inconclusive = small, poorly fitted or top-dose-only effect, or another doubt; inactive = no such curve, though single readings can be large; an effect the other way counts as inactive or inconclusive.

Alpha-galactosidase A (Homo sapiens), sequence (P06280 whole entry, looked up): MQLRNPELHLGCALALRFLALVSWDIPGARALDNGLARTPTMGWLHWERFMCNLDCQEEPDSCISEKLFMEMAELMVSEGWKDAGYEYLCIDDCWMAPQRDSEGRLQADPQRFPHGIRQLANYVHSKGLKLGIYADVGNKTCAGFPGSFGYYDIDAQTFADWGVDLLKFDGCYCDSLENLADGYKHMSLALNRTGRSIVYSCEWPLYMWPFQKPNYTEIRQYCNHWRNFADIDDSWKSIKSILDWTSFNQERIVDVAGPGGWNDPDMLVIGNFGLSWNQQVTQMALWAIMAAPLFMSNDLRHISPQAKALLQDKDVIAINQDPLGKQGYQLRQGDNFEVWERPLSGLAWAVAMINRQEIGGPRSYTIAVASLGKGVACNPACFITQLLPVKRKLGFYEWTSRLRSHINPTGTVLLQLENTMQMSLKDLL
DNA repair nuclease/redox regulator APEX1 (Homo sapiens), sequence (P27695 whole entry, looked up): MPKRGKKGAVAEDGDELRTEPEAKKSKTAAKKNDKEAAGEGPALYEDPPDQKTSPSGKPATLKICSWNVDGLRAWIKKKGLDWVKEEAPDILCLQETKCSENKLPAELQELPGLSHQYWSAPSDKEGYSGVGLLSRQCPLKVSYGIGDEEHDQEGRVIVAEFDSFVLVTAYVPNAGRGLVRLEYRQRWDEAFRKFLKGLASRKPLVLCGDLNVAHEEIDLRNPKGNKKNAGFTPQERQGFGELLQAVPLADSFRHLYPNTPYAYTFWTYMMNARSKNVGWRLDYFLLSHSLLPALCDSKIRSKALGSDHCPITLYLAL

Take `O=C(O)[C@H]1NCCC[C@H]1C(=O)O`: the molecule was classed as inactive in experiment [1]. Also, the activity change, negative = inhibition in [2] (at 57.5 µM (top of the series)) is -1.57% (inactive). The max response in experiment [2] (setting [12]) was -48.8%; in experiment [2] (setting [13]), -48.9%. Also, the Potency result in experiment [3], in experiment [4], in experiment [5], in experiment [6], in [7] and in experiment [8] was “inactive” in each case. Besides, the Potency entry in experiment [9] is “inactive”.

As to `CCCCCC(O)CCCC(=O)O` (centres undefined), the molecule was called inactive in experiment [1]. The activity change, negative = inhibition in experiment [2] (at 57.5 µM (top of the series)) was 0.833% (inactive). In addition, the max response was -25.3% in experiment [2] (setting [12]) and -24.6% in experiment [2] (setting [13]). Further, the Potency entry in experiment [3], in [4], in [5], in experiment [6], in [7] and in [8] was “inactive” each time. For the same molecule, the Potency result in experiment [9] was “inactive”.

For `CN[C@H](CC(=O)O)C(=O)O`, the call in experiment [10], in experiment [11] and in experiment [1] was inactive. In [2] (at 57.5 µM (top of the series)), the activity change, negative = inhibition is 3.39% (inactive). Moreover, the max response in experiment [2] (setting [12]) was found to be 12.1%; in experiment [2] (setting [13]), 14.4%. Moreover, the Potency result in experiment [3], in experiment [4], in [5], in experiment [6], in experiment [7] and in experiment [8] was “inactive” each time. Also, in experiment [9], the Potency result is “inactive”.

As for `COc1cc(CC(=O)O)ccc1O`, the outcome in experiment [10], in experiment [11] and in [1] was inactive. Besides, the activity change, negative = inhibition in [2] (at 57.5 µM (top of the series)) is -0.731% (inactive). Also, the max response in [2] (setting [12]) was found to be 56.6%; in experiment [2] (setting [13]), 57.3%. For the same molecule, the Potency result in experiment [3], in [4], in experiment [5], in experiment [6], in [7] and in experiment [8] was “inactive” each time. The Potency result in [9] was “inactive”.

Consider `CN1CCCC1CCOC(C)(c1ccccc1)c1ccc(Cl)cc1` (centres undefined), for which the molecule was classed as inactive in experiment [1]. Further, the activity change, negative = inhibition in experiment [2] (at 57.5 µM (top of the series)) is 0.234% (inactive). The max response in experiment [2] (setting [12]) was -30.3%; in experiment [2] (setting [13]) it was -27.1%. The Potency result in [3], in experiment [4] and in [5] was “inactive” throughout. Besides, the Potency in experiment [6] is 5.01 µM (active); in experiment [7], 5.62 µM (active); in experiment [8], 3.98 µM (active); in [9], 11.2 µM (active).

On to `Oc1cc2c(cc1O)C(c1ccccc1)CNCC2` (centres undefined), for which the molecule was classed as inactive in experiment [1]. Also, the activity change, negative = inhibition in experiment [2] (at 57.5 µM (top of the series)) was 4.39% (inactive) and 0.147% (inactive). Moreover, the max response in experiment [2] (setting [12]) was 1.14% and -18.7%; in [2] (setting [13]), 16.2% and -20.2%. Besides, the Potency entry in experiment [3], in experiment [4] and in [5] was “inactive” in each case.

With `Oc1ccc(Cn2cc[nH]c2=S)cc1`, the call in experiment [10], in experiment [11] and in experiment [1] was inactive. Also, in [2] (at 57.5 µM (top of the series)), the activity change, negative = inhibition was -3.19% (inactive). For the same molecule, the max response in experiment [2] (setting [12]) was -28.3%; in experiment [2] (setting [13]) it was -29.9%. The Potency result in experiment [3], in [4], in experiment [5], in experiment [6], in [7] and in experiment [8] was “inactive” in each case. Besides, in experiment [9], the Potency entry was “inactive”.

Take `COc1ccc(-c2ccc(N)[n+](CCCC(=O)O)n2)cc1`: the call in [10], in experiment [11] and in experiment [1] was inactive. The activity change, negative = inhibition in experiment [2] (at 25.7 µM (top of the series)) was -0.132% (inactive). For the same molecule, the max response was 3.21% in experiment [2] (setting [12]) and 7.04% in [2] (setting [13]). The Potency entry in experiment [3], in [4], in [5], in experiment [6], in experiment [7] and in experiment [8] was “inactive” in each case. For the same molecule, in experiment [9], the Potency result is “inactive”.

Consider `CC(=O)/C(C)=N/O`, for which the result in experiment [1] was inactive. The activity change, negative = inhibition in [2] (at 57.5 µM (top of the series)) is 2.05% (inactive). Besides, the max response in [2] (setting [12]) turned out to be 5.13%; in experiment [2] (setting [13]), 6.8%. Besides, the Potency result in [3], in experiment [4], in experiment [5], in [6], in [7] and in experiment [8] was “inactive” each time. The Potency result in experiment [9] is “inactive”.

Consider `C[C@@H](NCCc1ccc(O)cc1)[C@@H](O)c1ccc(O)cc1`, for which the molecule was called inactive in experiment [1]. Besides, in [2] (at 57.5 µM (top of the series)), the activity change, negative = inhibition is 1.71% (inactive). The max response is -16.7% in [2] (setting [12]) and -23.8% in experiment [2] (setting [13]). Further, the Potency result in experiment [3], in [4], in experiment [5], in experiment [6], in experiment [7] and in [8] was “inactive” each time. The Potency entry in experiment [9] is “inactive”.

The values are drawn from PubChem BioAssay (NCATS).
